From PubChem BioAssay
Unmarked numbers belong to inactive results. How the calls were made is not given here.

target: Pantothenate synthetase (Mycobacterium tuberculosis (strain ATCC 25618 / H37Rv)) (UniProt P9WIL5); assay: Coupled enzyme confirmation of inhibitors against recombinant Mtb PanC (AID 375); conditions: coupled enzyme assay; at 10 µM, hits give high values;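 further: 0% = full reaction with vehicle and 100% = no enzyme background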
Sequence (P9WIL5 whole entry, looked up): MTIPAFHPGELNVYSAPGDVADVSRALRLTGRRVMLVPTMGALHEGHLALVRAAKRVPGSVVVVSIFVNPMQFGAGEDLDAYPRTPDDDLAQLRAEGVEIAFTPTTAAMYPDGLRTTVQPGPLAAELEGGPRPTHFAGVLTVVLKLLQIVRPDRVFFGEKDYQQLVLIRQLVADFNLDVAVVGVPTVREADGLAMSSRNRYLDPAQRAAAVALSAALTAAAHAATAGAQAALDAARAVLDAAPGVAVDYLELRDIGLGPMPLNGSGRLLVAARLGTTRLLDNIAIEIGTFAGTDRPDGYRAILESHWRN

| SMILES | inhibition [%] |
| --- | --- |
| C=CCNC(=O)CN(c1cccc(Br)c1)S(C)(=O)=O | 0 |
| Cc1cc(=O)oc2cc(Oc3ncccn3)ccc12 | 6 |
| C=CCSc1nnc2n(-c3ccccc3OC)c(=O)c3c4c(sc3n12)CCC4 | 0 |
| C=CCn1c(SCC(=O)O)nnc1-c1cccc(Cl)c1 | 0 |
| CCc1nnc(NC(=O)CSc2nnc3ncccn23)s1 | 11 |
| Cc1cc(C)c(C(=O)Nc2ccc(S(=O)(=O)Nc3onc(C)c3C)cc2)c(C)c1 | 8 |
| Cc1ccccc1C(=O)Nc1c(C(=O)N2CCCC2)cnn1-c1ccccc1 | 8 |
| Cc1ccc(NC(=O)CN(c2ccc3c(c2)OCO3)S(=O)(=O)c2c(C)n[nH]c2C)cc1 | 1 |
| Cc1onc(-c2ccccc2)c1C(=O)Nc1ccnn1C1CCCCC1 | 1 |
| Cn1c(=O)c2c(ncn2CC(=O)OCC(=O)NC2CCCc3ccccc32)n(C)c1=O (centres undefined) | 3 |
| COCCCNC(=O)CCCn1c(=O)c2ccccc2n(CC(=O)Nc2c(C)cccc2C)c1=O | 0 |
| c1ccc2nc(-c3nc4ccccc4[nH]3)ccc2c1 | 0 |
| CN(C)c1nc(Oc2ccc(=O)n(C)n2)nc(N2CCOCC2)n1 | 0 |
| Cc1[nH]nc2c1C(=O)CC(C)(C)C2 | 0 |
| COc1ccc2c(C(=O)CN(C)C3CCCCC3)c[nH]c2c1 | 0 |
| CC1(C)NC(=O)N(CC(O)COc2ccc(-c3ccccc3)cc2)C1=O (centres undefined) | 0 |
| C1CNCCNCCNCCN1 | 0 |
| CC(=O)N1CCc2cc(S(=O)(=O)NCCC(=O)Nc3cc(C)cc(C)c3)ccc21 | 2 |
| COC(=O)c1cn(NC(=O)c2cccnc2)c(=O)c2ccccc12 | 0 |
| c1ccc2c(NC3CCCC3)nnc(NC3CCCC3)c2c1 | 0 |

| SMILES | inhibition [%] |
| --- | --- |
| CCOC(=O)C1CCN(c2c(N3CCCCCC3)c(=O)c2=O)CC1 | 2 |
| O=C1CCN(C(=O)c2ccccc2)C2CCCCC12 (centres undefined) | 0 |
| CCOC(=O)Cn1c2c(c(=N)c3ccccc31)CCC2 | 13 |
| CCC(c1nnnn1C(C)(C)C)N1CCN(C2CCCC2)CC1 (centres undefined) | 4 |
| Cc1cc(C)cc(NS(=O)(=O)c2ccc3[nH]cc(C(=O)NCc4ccco4)c(=O)c3c2)c1 | 0 |
| O=C(c1ccc(-c2ccccc2)cc1)N1CCN(c2ncccn2)CC1 | 8 |
| COC(=O)c1cn(C(=O)OC)c2ccccc12 | 7 |
| CCNCC(O)COCC(O)CNCC (centres undefined) | 0 |
| COC(=O)c1ccccc1S(=O)(=O)N(Cc1cc2cc3c(cc2[nH]c1=O)OCO3)C1CCCCC1 | 1 |
| COc1cc(CN(C)CC(=O)c2[nH]c(C)c(C(C)=O)c2C)ccc1OC(F)F | 0 |
| COc1cc(C(=O)OCC(=O)N(C)Cc2ccccc2)cc(OC)c1OC | 0 |
| CN(C)[C@@H]1C(=O)C(C(N)=O)=C(O)[C@@]2(O)C(=O)C3=C(O)c4c(O)ccc(Cl)c4[C@@H](O)[C@H]3C[C@@H]12 | 0 |
| CCC(C)c1ccc(NC(=O)c2cccnc2)cc1 (centres undefined) | 9 |
| CCCCN(CC)S(=O)(=O)c1ccc2c(c1)CCCN2C(C)=O | 6 |
| Cc1ccc(N(CC(O)CN2CCCC2)S(=O)(=O)c2ccc(C)cc2)cc1 (centres undefined) | 0 |
| C(=N\n1cnnc1)/c1cccc(OCCOc2ccccc2)c1 | 0 |
| O=C1OCCC1Sc1ncnc2sc3c(c12)CCC3 (centres undefined) | 0 |
| CCCCNC(=O)CSc1nc2ccc(N3CCOCC3)cc2c(=O)n1CCc1ccccc1 | 15 |
| Cc1cc(C(=O)CSc2nc3ccccc3n2CCC#N)c(C)n1Cc1cccs1 | 0 |
